Reference: the antibiotic and cytotoxicity screens of Wong et al. (2023)
Screen size: about 39,000 compounds; about 3,300 (8.5%) were called active. Only a selection was taken, and actives are over-represented in it overall.

What follows are compounds tested on HepG2 (assay: cytotoxicity call (relative viability < 0.9)). Settings: 10 µM.
For O=C(O)CC(CC(=O)O)C(=O)O, the cytotoxicity call was “inactive”.
For C[C@H](CO)N1C[C@H](C)[C@@H](CN(C)C(=O)CN(C)C)Oc2cc(C#Cc3ccc(F)cc3)ccc2S1(=O)=O, the cytotoxicity call was “inactive”.
CC(C)(O)[C@H]1CC[C@@](C)([C@H]2[C@@H](O)C[C@@]3(C)[C@@H]4C[C@H](O[C@@H]5O[C@H](CO)[C@@H](O)[C@H](O)[C@H]5O)[C@H]5C(C)(C)[C@@H](O[C@@H]6OC[C@@H](O)[C@H](O)[C@H]6O)CC[C@@]56C[C@@]46CC[C@]23C)O1 was tested, and the cytotoxicity call was “inactive”.
CO[C@@H](C(=O)N(C)C[C@@H]1OCc2ccccc2-c2c(n(C)c3ccccc23)C(=O)N([C@@H](C)CO)C[C@H]1C)c1ccccc1 was tested, and the cytotoxicity call was “inactive”.
In the case of COc1ccc(CNC(=O)N(C)C[C@H]2OCc3ccccc3-c3c(n(C)c4ccccc34)C(=O)N([C@H](C)CO)C[C@@H]2C)cc1, the cytotoxicity call is reported as “inactive”.
C[C@H](CO)N1C[C@H](C)[C@H](CN(C)S(=O)(=O)c2ccccc2)Oc2c(NC(=O)c3cnccn3)cccc2C1=O was tested, and the cytotoxicity call was “inactive”.
COc1ccc(NC(=O)Nc2ccc3c(c2)C(=O)N([C@H](C)CO)C[C@H](C)[C@H](CN(C)C(=O)Cc2ccccc2)OCCCC[C@@H](C)O3)cc1 was tested, and the cytotoxicity call was “inactive”.
CC(C)NC(=O)Nc1ccc2c(c1)CC(=O)N([C@H](C)CO)C[C@H](C)[C@@H](CN(C)S(=O)(=O)c1cn(C)cn1)O2 was tested, and the cytotoxicity call was “inactive”.
COCC#Cc1cnc2c(c1)C(=O)N([C@@H](C)CO)C[C@H](C)[C@H](CN(C)C(C)=O)O2 was tested, and the cytotoxicity call was “inactive”.
For CCCN(C)C[C@@H]1OCCCC[C@H](C)Oc2ccc(NC(=O)Nc3ccc(C(F)(F)F)cc3)cc2C(=O)N([C@H](C)CO)C[C@@H]1C, the cytotoxicity call was “active”.
With COc1cccc(NC(=O)N2C[C@@H](O)COC[C@@H]3O[C@H](CC(=O)NCCCN4CCOCC4)CC[C@H]32)c1 the cytotoxicity call was “inactive”.
In the case of CC1(C)OC2CC(=O)OCC23C1CC(=O)C1(C)C3CCC2(C)C(c3ccoc3)OC(=O)C3OC321 (configuration not stated), the cytotoxicity call is reported as “inactive”.
COc1ccc(S(=O)(=O)N(C)C[C@@H]2Oc3ccc(NC(=O)Nc4cccc(C(F)(F)F)c4)cc3CC(=O)N([C@@H](C)CO)C[C@@H]2C)cc1Cl was tested, and the cytotoxicity call was “active”.
With C[C@H]1CN([C@@H](C)CO)C(=O)c2cc(NC(=O)NC3CCCCC3)ccc2O[C@@H]1CN(C)Cc1ccc(-c2ccccc2)cc1 the cytotoxicity call was “active”.
For COc1ccc(cc1)S(=O)(=O)N1C[C@]2(C1)CN([C@H](CO)c1c2c2ccc(cc2n1C)OC)C(=O)CN(C)C, the cytotoxicity call was “active”.
C[C@@H]1CN([C@@H](C)CO)C(=O)c2cccc(NC(=O)c3ccncc3)c2O[C@H]1CN(C)S(=O)(=O)c1cccs1 was tested, and the cytotoxicity call was “inactive”.
In the case of C[C@H](CO)N1C[C@H](C)[C@@H](CN(C)Cc2ccc(Oc3ccccc3)cc2)Oc2ccc(NC(=O)Cc3ccccc3)cc2CC1=O, the cytotoxicity call is reported as “inactive”.
For NCc1cnc(Nc2ccccc2)nc1, the cytotoxicity call was “inactive”.
For C[C@@H]1CN([C@H](C)CO)C(=O)c2cc(NC(=O)Cc3ccccc3)ccc2O[C@@H](C)CCCCO[C@@H]1CN(C)S(=O)(=O)c1ccc(Cl)cc1, the cytotoxicity call was “inactive”.
C[C@@H]1CCCCO[C@@H](CN(C)S(=O)(=O)c2ccc(Cl)cc2)[C@H](C)CN([C@H](C)CO)C(=O)c2cc(NC(=O)Nc3ccc(C(F)(F)F)cc3)ccc2O1 was tested, and the cytotoxicity call was “inactive”.
CC1(C)CC[C@]2(C(=O)O[C@H]3O[C@@H](CO)[C@@H](O)[C@@H](O)[C@@H]3O)CC[C@]3(C)C(=CC[C@H]4[C@@]5(C)C[C@@H](O)[C@H](O[C@H]6O[C@H](C(=O)O)[C@@H](O)[C@@H](O)[C@@H]6O)C(C)(C)[C@@H]5CC[C@]43C)[C@@H]2C1 was tested, and the cytotoxicity call was “inactive”.
In the case of C[C@H]1CCCCO[C@H](CN(C)C(=O)c2ccccc2)[C@@H](C)CN([C@@H](C)CO)C(=O)c2cc(NS(=O)(=O)c3ccc(Cl)cc3)ccc2O1, the cytotoxicity call is reported as “inactive”.
With C=CC[C@@H](CC(=O)N(CCO)Cc1ccccc1)C(=O)N[C@@H](COC(=O)[C@H](CC=C)CC(=O)OC(C)(C)C)Cc1c[nH]c2ccccc12 the cytotoxicity call was “inactive”.
With C[C@H]1CN([C@@H](C)CO)C(=O)c2cccc(NS(=O)(=O)c3ccccc3)c2O[C@H]1CN(C)S(=O)(=O)c1ccc(F)cc1 the cytotoxicity call was “inactive”.
In the case of CC(C)(C)OC(=O)C[C@H]1CC=CC[C@@H](CC(=O)NCCO)C(=O)N[C@@H](Cc2ccccc2)COC1=O, the cytotoxicity call is reported as “inactive”.
For Cl.Cl.O=C1c2c(O)ccc(O)c2C(=O)c2c(NCCNCCO)ccc(NCCNCCO)c21, the cytotoxicity call was “active”.
In the case of C[C@@H]1CCCCO[C@H](CN(C)S(=O)(=O)c2ccccc2)[C@@H](C)CN([C@@H](C)CO)C(=O)c2cc(NC(=O)Nc3ccc4c(c3)OCO4)ccc2O1, the cytotoxicity call is reported as “inactive”.
For Cc1noc(C)c1S(=O)(=O)Nc1ccc2c(c1)CC(=O)N([C@@H](C)CO)C[C@H](C)[C@@H](CN(C)Cc1ccc(Oc3ccccc3)cc1)O2, the cytotoxicity call was “inactive”.
For C=CCC[C@H](Cc1ccc(F)cc1)C(=O)OC[C@@H](NC(=O)[C@@H](CC=C)CC(=O)N[C@@H](CO)Cc1ccccc1)C(C)(C)C, the cytotoxicity call was “active”.
COc1cccc(NC(=O)N[C@H]2CC[C@H](CC(=O)N3CCN(C)CC3)O[C@H]2CO)c1 was tested, and the cytotoxicity call was “inactive”.
For C[C@@H]1CN([C@@H](C)CO)C(=O)c2cccc(NC(=O)C3CCCCC3)c2O[C@@H]1CN(C)Cc1ccc(C(F)(F)F)cc1, the cytotoxicity call was “inactive”.
With COc1ccc(S(=O)(=O)N[C@@H]2CC[C@@H](CC(=O)N3CCC(Cc4ccccc4)CC3)O[C@H]2CO)cc1 the cytotoxicity call was “inactive”.
In the case of COc1ccc(COC[C@]23N=C4SCc5ccccc5C(=O)N4[C@H](c4ccccc4O2)[C@H]3CO[Si](C)(C)C(C)(C)C)cc1, the cytotoxicity call is reported as “inactive”.
CCO[C@H]1OC(C(=O)N2CCN(Cc3ccc4c(c3)OCO4)CC2)=C[C@@H](C)[C@@H]1CCCOC(=O)NCCCCCC(=O)NO was tested, and the cytotoxicity call was “inactive”.
CN(Cn1[nH]c(=O)ccc1=O)c1ccccc1 was tested, and the cytotoxicity call was “inactive”.
In the case of C[C@@H]1CN([C@H](C)CO)C(=O)c2cc(NC(=O)CCC(F)(F)F)ccc2O[C@@H](C)CCCCO[C@@H]1CN(C)S(=O)(=O)c1ccc(F)cc1, the cytotoxicity call is reported as “inactive”.
C[C@@H]1CN([C@H](C)CO)C(=O)Cc2cc(NC(=O)CCCCCC(=O)Nc3ccccc3N)ccc2O[C@H]1CN(C)CC1CCCCC1 was tested, and the cytotoxicity call was “inactive”.
For CN1C[C@@H](O)COC[C@H]2O[C@@H](CC(=O)N3CCN(c4ccccc4)CC3)CC[C@@H]21, the cytotoxicity call was “inactive”.
For C[C@H]1CN([C@@H](C)CO)C(=O)CCCn2nncc2CO[C@H]1CN(C)S(=O)(=O)c1ccc(C#N)cc1, the cytotoxicity call was “inactive”.
C[C@H]1CN([C@@H](C)CO)C(=O)Cc2cc(NC(=O)Nc3cccc4ccccc34)ccc2O[C@H]1CN(C)CC1CCCCC1 was tested, and the cytotoxicity call was “active”.
In the case of O=C1NCCc2c(O)cccc21, the cytotoxicity call is reported as “inactive”.
With COCC#Cc1ccc([C@@H]2[C@H]3CN(C(=O)c4ccncc4)CC(=O)N3[C@H]2CO)cc1 the cytotoxicity call was “inactive”.
With C[C@@H]1CN([C@H](C)CO)C(=O)Cc2cc(NC(=O)Nc3ccc(F)cc3)ccc2O[C@@H]1CN(C)S(=O)(=O)c1cn(C)cn1 the cytotoxicity call was “inactive”.
With C[C@@H]1CN([C@@H](C)CO)C(=O)c2cc(NS(=O)(=O)c3ccc(Cl)cc3)ccc2O[C@@H](C)CCCCO[C@@H]1CN(C)Cc1ccccc1 the cytotoxicity call was “active”.
For COc1nc(N)nc2c1ncn2[C@@H]1O[C@H](CO[P@@](=O)(N[C@@H](C)C(=O)OCC(C)(C)C)Oc2cccc3ccccc23)[C@@H](O)[C@@]1(C)O, the cytotoxicity call was “active”.
For O=C(O)c1n[nH]c2c1C[C@H]1C[C@@H]21, the cytotoxicity call was “inactive”.
For C[C@H](CO)N1C[C@H](C)[C@@H](CN(C)C(=O)Nc2ccc(C(F)(F)F)cc2)Oc2ccc(NC(=O)Nc3ccc(C(F)(F)F)cc3)cc2CC1=O, the cytotoxicity call was “active”.
C[C@H](CO)N1C[C@H](C)[C@@H](CN(C)S(=O)(=O)c2ccc(F)cc2)Oc2cc(C#Cc3ccc(F)cc3)ccc2S1(=O)=O was tested, and the cytotoxicity call was “inactive”.
CCS(=O)(=O)Nc1ccc2c(c1)CC(=O)N2 was tested, and the cytotoxicity call was “inactive”.
In the case of Cc1ccc(S(=O)(=O)Nc2ccc3c(c2)C(=O)N([C@@H](C)CO)C[C@@H](C)[C@@H](CN(C)Cc2ccccc2)OCCCC[C@H](C)O3)cc1, the cytotoxicity call is reported as “inactive”.
C[C@@H]1CN([C@H](C)CO)C(=O)Cc2cc(NS(=O)(=O)c3ccccc3)ccc2O[C@H]1CN(C)S(=O)(=O)c1cn(C)cn1 was tested, and the cytotoxicity call was “active”.
C[C@@H]1CN([C@@H](C)CO)C(=O)c2cccc(NS(C)(=O)=O)c2O[C@@H]1CN(C)S(=O)(=O)c1ccc(Cl)cc1 was tested, and the cytotoxicity call was “inactive”.
With COCc1cn(CC[C@H]2CC[C@@H](NC(=O)CCN3CCCCC3)[C@H](CO)O2)nn1 the cytotoxicity call was “inactive”.
For COC1=C(OC)C(=O)C(C/C=C(\C)CC/C=C(\C)CC/C=C(\C)CC/C=C(\C)CC/C=C(\C)CC/C=C(\C)CC/C=C(\C)CC/C=C(\C)CC/C=C(\C)CCC=C(C)C)=C(C)C1=O, the cytotoxicity call was “inactive”.
With OCc1cc(O)c2c(O)c3c(O)cccc3c(O[C@@H]3O[C@H](CO)[C@@H](O)[C@H](O)[C@H]3O)c2c1 the cytotoxicity call was “active”.
In the case of O=C(C=Cc1ccccc1)c1ccc(O)cc1O, the cytotoxicity call is reported as “inactive”.
O=C1NC(=O)[C@H]2[C@@H]1[C@H](c1ccccc1)N1[C@@H]3C(=O)NC(=O)[C@@H]3[C@H](c3ccccc3)N21 was tested, and the cytotoxicity call was “inactive”.
With Cc1noc(C)c1NC(=O)Nc1ccc2c(c1)C(=O)N([C@H](C)CO)C[C@H](C)[C@@H](CN(C)Cc1ccc(-c3ccccc3)cc1)O2 the cytotoxicity call was “inactive”.
With CC(=O)N1[C@@H]2Cn3c(ccc(-c4ccccc4)c3=O)[C@H]1[C@@H](C(=O)NCCCN1CCOCC1)[C@@H]2CO the cytotoxicity call was “inactive”.
For C[C@H](CO)N1C[C@H](C)[C@H](CN(C)C(=O)Nc2ccc(C(F)(F)F)cc2)Oc2ccc(NC(=O)C3CCCCC3)cc2CC1=O, the cytotoxicity call was “inactive”.
For CNC(=O)c1ccc2c(c1)OCO2, the cytotoxicity call was “inactive”.
With C[C@H]1CN([C@@H](C)CO)C(=O)Cc2cc(NC(=O)CCN3CCOCC3)ccc2O[C@@H]1CN(C)S(=O)(=O)c1cccs1 the cytotoxicity call was “inactive”.
